Laboratory results taken from PubChem BioAssay (NCATS).
Records with an inconclusive call do not appear. The source made the active and inactive calls. The call rests on the fitted dose curve; in most records, active means well fitted inhibition curve with a large enough effect; inconclusive means small, poorly fitted or top-dose-only effect; inactive means no such curve, though single readings can be large or run the other way.

Target: Cytochrome P450 2D6 (Homo sapiens) (UniProt P10635)
Assay: qHTS Assay for Inhibitors and Substrates of Cytochrome P450 2D6 (AID 891); further: nearly all actives have a fitted effect of over 60% in size
Outline: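 Luminescent read-out of luciferin formed by 5 nM human CYP2D6 demethylating 30 uM Luciferin-ME EGE (Km level) over 60 min at room temperature after NADPH regeneration addition. Data normalized to full inhibition by 1.43 uM quinidine.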
Potency means the concentration at half of the fitted maximal effect.

Sequence of Cytochrome P450 2D6 (Homo sapiens) (P10635 whole entry, looked up): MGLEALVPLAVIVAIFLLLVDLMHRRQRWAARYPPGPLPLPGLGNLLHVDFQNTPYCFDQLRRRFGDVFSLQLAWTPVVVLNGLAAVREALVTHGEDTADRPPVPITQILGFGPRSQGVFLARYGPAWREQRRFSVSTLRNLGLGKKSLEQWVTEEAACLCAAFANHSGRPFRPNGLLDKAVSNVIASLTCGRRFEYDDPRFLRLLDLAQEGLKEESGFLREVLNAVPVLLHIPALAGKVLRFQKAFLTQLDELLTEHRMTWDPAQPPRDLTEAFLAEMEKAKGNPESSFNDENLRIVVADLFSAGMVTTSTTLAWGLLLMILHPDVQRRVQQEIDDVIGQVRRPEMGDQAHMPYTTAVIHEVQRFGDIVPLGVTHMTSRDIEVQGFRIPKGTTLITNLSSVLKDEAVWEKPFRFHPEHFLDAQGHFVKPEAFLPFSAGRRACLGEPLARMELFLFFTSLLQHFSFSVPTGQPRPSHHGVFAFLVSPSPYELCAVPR

| SMILES | Potency |
| --- | --- |
| CNc1ccnc(-c2ccccc2CN(C)C)n1 | 0.0398 µM (active) |
| Cc1cccc(CNc2ncncc2-c2ccc3c(c2)OCO3)c1 | 6.31 µM (active) |
